Among all 5,500 compounds or so, about 2,000 (36%) were called active. Roughly 18% stayed inconclusive and do not appear here. No stated cut-off is given here; in the data, active means normalized growth mostly below about 0.91 (no sharp cut-off); inconclusive means no clear call, values can overlap the other calls; inactive means mostly above about 0.92. The list shows a part of the results.
Test: chemical genetic growth profiling, strain panel (AID 1159580);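 further: tested at 20 µM; growth read once vehicle control cultures reached saturation at 30 °C; 1 = growth at the plate median or of vehicle wells; lower values mean less growth of the strain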
Settings: S. cerevisiae deletion strains, growth OD

Measured: normalized growth

C[N+](C)(CCCCCC[N+](C)(C)CCCN1C(=O)c2cccc3cccc(c23)C1=O)CCCN1C(=O)c2cccc3cccc(c23)C1=O
inactive: locus YAL040C, strain CLN3, active compounds read low 0.984 | locus YCL061C, strain MRC1 (second series), active compounds read low 1 | locus YDR150W, strain NUM1, active compounds read low 1 | locus YDR363W, strain ESC2, active compounds read low 0.986 | locus YER002W, strain NOP16, active compounds read low 1.01 | locus YGR229C, strain SMI1, active compounds read low 1 | locus YMR307W, strain GAS1, active compounds read low 0.981 | locus YNL128W, strain TEP1, active compounds read low 0.995 | locus YNL153C, strain GIM3, active compounds read low 0.955 | locus YNL175C, strain NOP13, active compounds read low 1.01 | locus YNL197C, strain WHI3, active compounds read low 1.01 | locus YNL224C, strain SQS1, active compounds read low 1 | locus YOR083W, strain WHI5 (second series), active compounds read low 1.01 | locus YPL055C, strain LGE1, active compounds read low 0.963 | locus YPL241C, strain CIN2, active compounds read low 0.99

CC(C)(CCC(C)(C)N1C(=O)c2cccc3cccc(c23)C1=O)N1C(=O)c2cccc3cccc(c23)C1=O
inactive: locus YDL132W, strain cdc53, active compounds read low 0.971 | locus YJR016C, strain ILV3, active compounds read low 0.976 | locus YPR111W, strain DBF20, active compounds read low 0.92
active: locus YAR019C, strain CDC15, active compounds read low 0.0987 | locus YBL105C, strain PKC1, active compounds read low 0.0855 | locus YBR135W, strain CKS1, active compounds read low 0.0899 | locus YBR136W, strain MEC1, active compounds read low 0.107 | locus YBR160W, strain CDC28, active compounds read low 0.0904 | locus YDL017W, strain CDC7, active compounds read low 0.0866 | locus YDL028C, strain MPS1, active compounds read low 0.0947 | locus YDL101C, strain DUN1, active compounds read low 0.628 | locus YDL108W, strain KIN28, active compounds read low 0.13 | locus YDL214C, strain PRR2, active compounds read low 0.0867 | locus YDR052C, strain DBF4, active compounds read low 0.308 | locus YDR054C, strain cdc34, active compounds read low 0.227 | locus YDR226W, strain ADK1, active compounds read low 0.509 | locus YDR477W, strain SNF1, active compounds read low 0.0979 | locus YER123W, strain YCK3, active compounds read low 0.103 | locus YER133W, strain GLC7, active compounds read low 0.0935 | locus YFL029C, strain CAK1, active compounds read low 0.0982 | locus YFR003C, strain YPI1, active compounds read low 0.0904 | locus YFR019W, strain FAB1, active compounds read low 0.0894 | locus YGR040W, strain KSS1, active compounds read low 0.1 | locus YGR052W, strain FMP48, active compounds read low 0.133 | locus YGR092W, strain DBF2, active compounds read low 0.098 | locus YHR030C, strain SLT2, active compounds read low 0.0982 | locus YHR079C, strain IRE1, active compounds read low 0.116 | locus YHR082C, strain KSP1, active compounds read low 0.129 | locus YHR205W, strain SCH9, active compounds read low 0.213 | locus YIL147C, strain SLN1, active compounds read low 0.0853 | locus YJL095W, strain BCK1, active compounds read low 0.128 | locus YJL128C, strain PBS2, active compounds read low 0.472 | locus YJL157C, strain FAR1, active compounds read low 0.0837 | locus YJR066W, strain TOR1 (second series), active compounds read low 0.12 | locus YJR066W, strain TOR1, active compounds read low 0.123 | locus YKL048C, strain ELM1, active compounds read low 0.104 | locus YKL067W, strain YNK1, active compounds read low 0.0909 | locus YKL101W, strain HSL1, active compounds read low 0.099 | locus YKL193C, strain SDS22, active compounds read low 0.0977 | locus YKL203C, strain TOR2, active compounds read low 0.116 | locus YLR113W, strain HOG1, active compounds read low 0.166 | locus YLR133W, strain CKI1, active compounds read low 0.0889 | locus YLR403W, strain SFP1, active compounds read low 0.0154 | locus YML070W, strain DAK1, active compounds read low 0.0999 | locus YMR001C, strain CDC5, active compounds read low 0.0878 | locus YMR205C, strain PFK2 (second series), active compounds read low 0.0998 | locus YMR277W, strain FCP1, active compounds read low 0.104 | locus YNL006W, strain LST8, active compounds read low 0.0921 | locus YNL020C, strain ARK1, active compounds read low 0.0878 | locus YNL161W, strain CBK1, active compounds read low 0.0843 | locus YNL183C, strain NPR1, active compounds read low 0.13 | locus YNL207W, strain RIO2, active compounds read low 0.508 | locus YNL222W, strain SSU72, active compounds read low 0.095 | locus YNL307C, strain MCK1 (second series), active compounds read low 0.0953 | locus YOL078W, strain AVO1, active compounds read low 0.093 | locus YOL136C, strain PFK27, active compounds read low 0.0923 | locus YOR061W, strain CKA2, active compounds read low 0.1 | locus YOR119C, strain RIO1, active compounds read low 0.118 | locus YOR231W, strain MKK1, active compounds read low 0.13 | locus YOR329C, strain SCD5, active compounds read low 0.0829 | locus YPL031C, strain PHO85, active compounds read low 0.0976 | locus YPL153C, strain RAD53, active compounds read low 0.101 | locus YPL204W, strain HRR25, active compounds read low 0.0987 | locus YPL209C, strain IPL1, active compounds read low 0.0859 | locus YPL256C, strain CLN2, active compounds read low 0.134 | locus YPR025C, strain CCL1, active compounds read low 0.0843 | strain NNK1, active compounds read low 0.0956 | strain TSCII, active compounds read low 0.0989

— PubChem BioAssay AID1159580 (chemical genetic matrix, 2015)
